Among all 330,000 compounds or so, about 3,800 (1.2%) were called active. This excerpt belongs to a sample that is enriched for actives. Values without a mark were called inactive. Cut-off read from the data, not from the text of the source: active = inhibition above about 15%; inconclusive = no clear call, values can overlap the other calls; inactive = below that.

The target in this experiment is NAD-dependent protein deacylase sirtuin-5, mitochondrial (Homo sapiens) (UniProt Q9NXA8). The experiment is described as follows: SIRT5 desuccinylase inhibitors, primary screen, biochemical, fluorescence imaging, single point, set 5 (AID 652115). The conditions noted are these: Purified SirT5, succinyl-peptide AMC, trypsin-coupled fluorescence; at 15 µM; active compounds read high.
Sequence of NAD-dependent protein deacylase sirtuin-5, mitochondrial (Homo sapiens) (Q9NXA8 whole entry, looked up): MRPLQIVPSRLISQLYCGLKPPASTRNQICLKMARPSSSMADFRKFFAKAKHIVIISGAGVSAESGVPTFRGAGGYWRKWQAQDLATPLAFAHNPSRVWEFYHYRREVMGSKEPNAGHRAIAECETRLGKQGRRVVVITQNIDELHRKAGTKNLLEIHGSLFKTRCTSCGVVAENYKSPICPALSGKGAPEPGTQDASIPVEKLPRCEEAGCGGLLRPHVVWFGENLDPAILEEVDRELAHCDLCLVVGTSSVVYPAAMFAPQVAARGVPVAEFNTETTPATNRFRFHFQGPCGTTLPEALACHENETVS
On to `COCCNC(=O)C[C@H]1C[C@H]2c3cc(NS(C)(=O)=O)ccc3O[C@H]2[C@H](CO)O1`, for which the inhibition (as a rule, the drop in the measured response relative to a control, in per cent) was -4.62%.
For `C[C@H]1CN([C@@H](C)CO)S(=O)(=O)c2ccc(C3=CCCC3)cc2O[C@@H]1CN(C)Cc1ccccc1`, the inhibition was 24.3% (active).
With `O=C(C[C@@H]1C[C@@H]2c3cc(NC(=O)C4CCC4)ccc3O[C@@H]2[C@@H](CO)O1)NCc1ccccc1`, the inhibition is 5.94%.
For the compound `C=CCC[C@H](Cc1ccc(F)cc1)C(=O)OC[C@@H](NC(=O)[C@@H](CC=C)CC(=O)N[C@H](CO)Cc1ccccc1)C(C)(C)C`, the inhibition is 0.931%.
As to `COC(=O)C1=C(C)N(C)C(=O)NC1c1ccc([N+](=O)[O-])o1` (centres undefined), the inhibition was 17.2% (active).
For `CN1c2ccc(C3=CCCCC3)cc2[C@@H]2[C@@H](CCN2C(=O)Nc2cc(F)ccc2F)[C@@H]1CO` the value was 1.41%.
Take `CCOC(=O)c1cnc2nc(SCc3ccccc3Cl)[nH]n2c1=O`: the inhibition was -0.638%.
For the compound `CO[C@@H]1CN(C)C(=O)c2cc(NC(C)=O)ccc2OC[C@H](C)N(C(=O)CC2CC2)C[C@@H]1C`, the inhibition is 0.181%.
On to `CCc1nnc(NS(=O)(=O)c2ccc(NC(=S)NC(=O)/C=C/c3cccs3)cc2)s1`, for which the inhibition is 9.43%.
As to `COc1cccc(-c2cnc3c(c2)C(=O)N([C@@H](C)CO)C[C@H](C)[C@H](CN(C)C(C)=O)O3)c1`, the inhibition is 2.24%.
For `Cc1cc(N2C(=O)C(O)=C(C(=O)c3ccc(C)o3)C2c2ccc(OCc3ccccc3)cc2)no1` (centres undefined) the value was 19.4% (active); for `O=C(C[C@@H]1CC[C@H](NC(=O)c2ccncc2)[C@@H](CO)O1)Nc1ccc(-c2ccccc2)cc1`, -3.04%; for `C[C@H]1CN([C@@H](C)CO)C(=O)c2cc(NS(C)(=O)=O)ccc2O[C@H]1CN(C)C(=O)Nc1ccc(C(F)(F)F)cc1`, -4.07%.
In the case of `COc1ccc(CN(C)C[C@H]2Oc3c(NS(=O)(=O)c4ccc(C)cc4)cccc3C(=O)N([C@@H](C)CO)C[C@@H]2C)cc1`, the inhibition is -2.22%.
With `COc1cccc(S(=O)(=O)N(C)C[C@@H]2Oc3cc(C4=CCCCC4)ccc3S(=O)(=O)N([C@H](C)CO)C[C@H]2C)c1`, the inhibition is 37.3% (active).
For `Cc1cccc(CN(C)C[C@H]2OCc3cn(nn3)CCCC(=O)N([C@@H](C)CO)C[C@H]2C)c1`, the inhibition was -2.48%.
As to `CO[C@@H]1CN(C)C(=O)c2cc(NC(=O)CC(F)(F)F)ccc2OC[C@H](C)N(S(=O)(=O)c2cn(C)cn2)C[C@H]1C`, the inhibition was 1.11%.
Regarding `COc1ccc(C2NC(=O)N(C)C(C)=C2[N+](=O)[O-])cc1` (centres undefined), the inhibition is 2.48%.
Next, `O=C(NCCc1ccc(F)cc1)c1ccc2nccnc2c1`: 16% (active); `CCCNC(=O)N1C[C@H](O)COC[C@H]2O[C@@H](CC(=O)NCc3ccncn3)CC[C@@H]21`: 0.03%; `COc1cccc(S(=O)(=O)Nc2ccc3c(c2)C(=O)N(C)C[C@@H](OC)[C@@H](C)CN[C@@H](C)CO3)c1`: 5.28%.
As for `COc1cc(C2C3=C(CCCC3=O)OC3=C2C(=O)CCC3)ccc1OCC(=O)Nc1ccccc1`, the inhibition was 1.24%.
For the compound `C[C@@H]1CN([C@@H](C)CO)S(=O)(=O)c2ccc(-c3cccnc3)cc2O[C@H]1CN(C)CC1CCOCC1`, the inhibition was 1.51%.
On to `COc1ccc(C#Cc2cnc3c(c2)C(=O)N([C@H](C)CO)C[C@H](C)[C@H](CN(C)C(=O)CC2CC2)O3)cc1`, for which the inhibition was 8.29%.
Next, `CN1c2ccc(-c3ccccc3)cc2[C@H]2[C@H](CCN2C(=O)Cc2ccccn2)[C@H]1CO`: 21.9% (active); `O=C(O)c1ccccc1/C=N/Nc1ccc(S(=O)(=O)Nc2ccc(Cl)cc2)cc1[N+](=O)[O-]`: 10.8%; `Cc1ccnc(NC(=O)c2ccc(Cl)c([N+](=O)[O-])c2)c1`: -6.51%.
As to `CCNC(=O)C[C@@H]1CC[C@H]2[C@@H](COC[C@@H](O)CN2C(=O)c2cc(Cl)cc(Cl)c2)O1`, the inhibition is -2.11%.
Take `C=CCN1C(=O)C2(OCCCO2)c2cccc(Cl)c21`: the inhibition is -2.09%.
Consider `Cc1cc(/C=N/Nc2ccc([N+](=O)[O-])cn2)c(C)n1-c1cccc(C(=O)O)c1`, for which the inhibition was 17.7% (active).
Next, `O=C(C[C@@H]1C[C@H]2c3cc(NS(=O)(=O)c4ccc(F)cc4)ccc3O[C@H]2[C@@H](CO)O1)NCc1ccccc1F`: 2.14%; `COc1ccc2c3c(n(C)c2c1)[C@H](CO)N(C(=O)Nc1cccc(F)c1)CC31CN(Cc2nccs2)C1`: 2.85%.
With `C[C@@H]1CN([C@@H](C)CO)C(=O)c2cc(C#CC3CCCCC3)cnc2O[C@H]1CN(C)S(=O)(=O)c1ccccc1`, the inhibition was 17.9% (active).
Next, `O=C(Cc1ccccc1)N[C@H]1C=C[C@H](CC(=O)N2CCCCC2)O[C@@H]1CO`: 1.42%; `CCCNC(=O)CCc1c(C)nc2c(c(C)nn2-c2ccccc2)c1C`: -2.55%; `CN1c2ccc(Br)cc2[C@@H]2[C@@H](CCN2C(=O)Cc2ccccc2)[C@@H]1CO`: 0.309%.
As for `COc1ccc(NC(=O)N[C@@H]2CC[C@H](CCn3cc(-c4ccc(OC)cc4)nn3)O[C@@H]2CO)cc1`, the inhibition was 31.3% (active).
For `COCC#Cc1ccc2c(c1)O[C@@H](CN(C)C(=O)Nc1ccccc1F)[C@H](C)CN([C@H](C)CO)S2(=O)=O`, the inhibition was 3.15%.
With `COCC(=O)N1CC(=O)N2[C@H](CO)[C@@H](c3ccc(C#CC4CCCCC4)cc3)[C@@H]2C1`, the inhibition was -3.9%.
For `CCOC(=O)[C@]12CCCC=C1N(CCC1=CCCCC1)C(=O)[C@H](CC(=O)N1CCSCC1)C2`, the inhibition is 0.458%.
In the case of `Cc1ccc(S(=O)(=O)N[C@H]2CC[C@@H](CC(=O)N3CCc4ccccc4C3)O[C@H]2CO)cc1`, the inhibition was -2.83%.
For `CCN(c1ccccc1)S(=O)(=O)c1ccc2[nH]c(=O)[nH]c2c1` the value was 23.9% (active); for `CC(Sc1nnc(CNC(=O)c2ccccc2F)n1C)C(=O)Nc1nccs1` (centres undefined), -2.13%.
Take `Cc1ccccc1S(=O)(=O)N[C@H]1CC[C@@H](CCn2cc(Cc3ccccc3)nn2)O[C@H]1CO`: the inhibition is 31.4% (active).
